This note sets out measurements from PubChem BioAssay AID588726 (The Scripps Research Institute Molecular Screening Center, 2011).

Among all 360,000 compounds or so, about 8,200 (2.3%) were called active. The full list was thinned out, with actives kept by preference. A number with no mark means an inactive call. Cut-off read from the data, not from the text of the source: active = inhibition above about 27%; inactive = the rest.

In this assay the target is Fructose-bisphosphate aldolase (Mycobacterium tuberculosis (strain ATCC 25618 / H37Rv)) (UniProt P9WQA3). As to the kind of experiment: M. tuberculosis aldolase activity blockers – biochemical, fluorescence, strain H37Rv, primary screen (AID 588726).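 Note: 0% = vehicle and 100% = reference inhibitor.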 The following applies: purified M. tuberculosis FBA, fluorescence read-out, at 1 µM, hits give high values.
Sequence of Fructose-bisphosphate aldolase (Mycobacterium tuberculosis (strain ATCC 25618 / H37Rv)) (P9WQA3 whole entry, looked up): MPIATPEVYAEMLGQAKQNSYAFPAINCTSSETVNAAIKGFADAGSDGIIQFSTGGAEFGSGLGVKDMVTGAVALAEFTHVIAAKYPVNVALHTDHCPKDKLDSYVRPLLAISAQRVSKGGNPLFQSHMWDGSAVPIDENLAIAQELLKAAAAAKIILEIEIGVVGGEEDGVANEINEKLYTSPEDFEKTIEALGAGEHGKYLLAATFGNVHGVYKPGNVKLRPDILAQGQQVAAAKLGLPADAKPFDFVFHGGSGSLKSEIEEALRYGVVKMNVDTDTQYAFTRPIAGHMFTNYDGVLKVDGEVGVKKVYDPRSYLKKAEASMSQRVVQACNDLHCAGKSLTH
On to `CCOC(=O)C1CCN(C(=O)Cc2c(C(=O)O)[nH]c3ccccc23)CC1`, for which the inhibition was 3.52%. As for `CCN(CCn1cccn1)C(=O)CC1C(=O)NCCN1Cc1cccc(OC)c1OC` (stereo not drawn), the figure is 0.01%; as for `Cc1ccc2nc(-c3ccc(NC(=O)c4cccnc4)cc3)oc2c1`, -7.14%.

With `Cc1ccc2c(C(=O)CN3CCCC3)c(C)[nH]c2c1`, the inhibition was -0.06%. As for `COc1ccc(C(=O)N2CCCN(C)CC2)c(OC)c1`, the figure is 1.38%.

As to `Cc1nc2ccccn2c(=O)c1NC(=O)c1cccs1`, the inhibition is 3.76%. Take `Cc1cc(C)n(-c2nc(O)cc(=O)[nH]2)n1`: the inhibition is -2.32%. As for `COc1ccccc1NC(=O)COc1ccc(C(=O)OCC(=O)N(C(C)C)C(C)C)cc1OC`, the figure is 33.2% (active). Take `Cc1noc(C)c1COc1ccc2ccc(=O)oc2c1`: the inhibition is 28.6% (active).

For `COc1cc(Cl)c(C)cc1NC(=O)COC(=O)c1cc(SC)ccc1Cl`, the inhibition is 7.33%. As to `CCCC(O)(c1ccccc1)C(c1ccccc1)c1ccccn1` (stereo not drawn), the inhibition was -3.41%. `Cc1coc2cc3oc(=O)c(CCC(=O)O)c(C)c3cc12`: the inhibition was 16.5%. As for `Cc1nnc(SCC(=O)Nc2ccc(S(=O)(=O)Nc3ccc(Cl)nn3)cc2)s1`, the figure is -1.39%; as for `CN(CCc1ccccn1)C1CCCN(S(=O)(=O)c2ccccc2Cl)C1` (stereo not drawn), -1.97%; as for `CCN(C(=O)C1CCCN(c2nc(-c3ccc(OC)cc3)no2)C1)c1ccc(OC)cc1` (stereo not drawn), -2.44%. As for `CC(C)Cn1cc(-c2cncc3nccn23)cn1`, the figure is 142% (active); as for `Clc1cccc(Cc2c(-c3cccc(Cl)c3)nc3ccc(Cl)cn23)c1`, 6.59%.

On to `CSc1ccc(CN2CCC2(C)C(=O)NCc2ccccc2Br)cc1` (stereo not drawn), for which the inhibition was -0.17%. As for `COc1cc(C2NC(=O)NC(c3ccccc3)=C2C(C)=O)c(Br)cc1OCC(N)=O` (stereo not drawn), the figure is 1.26%; as for `CCCCC[C@@H]1C=C(C(=O)OCC)[C@H](c2ccccc2)N1S(=O)(=O)c1ccc(C)cc1`, -1.47%. As for `COc1ccc(OCC(=O)N2CCN(C(=O)c3cccs3)CC2)cc1`, the figure is 1.53%; as for `CC(C(=O)NCCc1ccc(S(N)(=O)=O)cc1)N1C(=O)CC(C)(C)Sc2ccccc21` (stereo not drawn), 4.96%.

Regarding `CC1=C(C(=O)N2CCOCC2)CC(CC(=O)NCc2cccs2)C(=O)N1CCCN1CCCC1=O` (stereo not drawn), the inhibition was 2.87%. As for `CCN(CC)S(=O)(=O)c1ccc(-c2cn3ccc(C)cc3n2)cc1`, the figure is 140% (active); as for `COc1ccccc1NC(=O)C(CC(=O)O)Cc1cc(C)cc(C)c1` (stereo not drawn), -0.4%.

`C/C(=N\NC(=O)c1ccc(CSc2nc(C)cc(C)n2)cc1)C1CCCCC1`: the inhibition is -4.8%. In the case of `COc1ccc(CNC(=O)C[C@H]2C[C@H](C(=O)N3CCOCC3)[C@@]3(C)c4[nH]c5cc(CCC(=O)N(C)C)ccc5c4CCN3C2=O)cc1OC`, the inhibition was -3.63%. On to `CC(C)(C)C(=O)CN1C2=NCCN2c2ccccc21`, for which the inhibition was -3.57%. As for `CCOc1c2ccc(C(=O)NCc3ccc(OC(F)(F)F)cc3)cc2nn1C`, the inhibition is 44% (active). As for `CCC1CCCCN1CCNC(=O)c1[nH]c(C)c(C(C)=O)c1C` (stereo not drawn), the figure is -2.24%; as for `CC1=CC=CN2C1=NC(=O)CC2(C)C(=O)N(CC(=O)NC1CCCC1)c1ccccc1C` (stereo not drawn), 164% (active).

For `CNc1cncc(-c2ccc(NS(C)(=O)=O)cc2)n1`, the inhibition is 174% (active). As for `CC(C)C(c1nnnn1C(C)(C)C)N1CCN(Cc2cccnc2)CC1` (stereo not drawn), the figure is 0.62%. As for `CC(=O)NS(=O)(=O)c1ccc(NC(=O)/C=C/c2ccccc2Cl)cc1`, the figure is 6.43%. As for `CN(Cc1ccc(C(F)(F)F)cc1)C(=O)[C@H]1O[C@@H](n2cnc3c(N)ncnc32)[C@H](O)[C@@H]1O`, the figure is -0.98%; as for `CC(C)C(=O)Nc1ccc2c3c(cccc13)CC2`, -0.4%. Turning to `CCOC(=O)C1CCN(C(=O)C2CCCN(S(=O)(=O)c3ccc(OC)c(Cl)c3)C2)CC1` (stereo not drawn), the inhibition was 13.8%.

Turning to `CS(=O)(=O)N(CC(O)Cn1c2ccccc2c2ccccc21)c1cccc2ccccc12` (stereo not drawn), the inhibition is -2.35%. `CCc1ccc(-c2cc(C(=O)NN3CCN(C)CC3)c3ccccc3n2)cc1`: the inhibition is 0.75%.

`CCN(CC)CCNCc1ccc(OCc2ccc(Cl)nc2)c(OC)c1`: the inhibition is -0.85%.

Turning to `N#C/C(=C/c1ccc(N2CCCCC2)o1)C(=O)NCCc1c[nH]c2ccccc12`, the inhibition was -32.6%.

Regarding `NC(=O)C1CCN(C(=O)COc2ccc3c4c(c(=O)oc3c2)CCC4)CC1`, the inhibition is 30.9% (active).

With `CCOc1ccc2nc(C(=O)N3CCCC(C)C3)sc2c1` (stereo not drawn), the inhibition was 0.22%. In the case of `CCCCNCc1ccc(SC)cc1`, the inhibition was -1.81%.

`Nc1ccc(C(=O)OCC(=O)NC2CCS(=O)(=O)C2)cc1[N+](=O)[O-]` (stereo not drawn): the inhibition was -2.41%.

As to `COc1ccc(C2=NN(c3ccccc3)C(c3cccs3)C2)cc1` (stereo not drawn), the inhibition is 113% (active). As for `CN(C)CCNC(=O)c1ccc(Cl)c2cc3ccccc3nc12`, the figure is 9.35%; as for `N#Cc1c(C(F)(F)F)cc(-c2cccs2)nc1N1CCCCC1`, 11%. As for `C=CCC(CC=C)(C(N)=O)c1ccccc1`, the figure is -1.04%; as for `Cc1cc(=O)oc2c(C)c(OCC(=O)NCCc3ccc(S(N)(=O)=O)cc3)ccc12`, 12.6%; as for `CCc1ccc(N2CC(C(=O)NC3=NCCS3)CC2=O)cc1` (stereo not drawn), 4.59%. As for `Nn1c(SCC(=O)NC2CCCC2)nnc1-c1ccccc1F`, the figure is -0.66%; as for `COc1ccc2c(CC(=O)OCC(=O)NC(N)=O)coc2c1`, 2.04%. Turning to `CC(C)NS(=O)(=O)c1ccc(CCC(=O)N2CCOCC2)cc1`, the inhibition was 0.26%. As for `O=C(/C=C/[C@H]1O[C@@H](n2ccc(=O)[nH]c2=O)[C@H](O)[C@@H]1O)NCc1ccccn1`, the figure is -1.68%; as for `CC(=O)Nc1ccc(-c2nc3ccccc3o2)cc1`, 60.6% (active). With `O=C(CSc1ncccn1)N1CCCC1`, the inhibition is 1.75%. As for `Cc1cc(=O)n2nc(N3CCC(C(=O)Nc4c(F)c(F)c(F)c(F)c4F)CC3)sc2n1`, the figure is -1.25%. As for `Cn1c(=O)c2c(SCC(=O)NCC3CCCO3)nc(CC(C)(C)C)nc2n(C)c1=O` (stereo not drawn), the figure is -0.73%; as for `COc1ccc(OC)c(NC(=O)CN(Cc2ccc(Cl)cc2)S(C)(=O)=O)c1`, -0.32%. As for `Cc1cc(C)c2c(n1)nn1c(-n3ccnc3)cc(C)nc21`, the figure is 27.6% (active). Turning to `COc1cccc(N2CC(NC(=O)c3ccc4ccccc4c3)CC2=O)c1` (stereo not drawn), the inhibition was 1.83%. On to `COc1ccc(Cc2cc(-c3ccc(F)cc3)n[nH]c2=O)cc1`, for which the inhibition is -0.22%. As for `COc1ccc(N(CC(=O)NC2CCCCC2)C(=O)CNC(=O)c2ccco2)c(OC)c1`, the figure is 3.44%; as for `O=C(Cc1ccccc1Cl)N1CCN(c2ccccn2)CC1`, 10.2%. As for `Cc1ccc(OCC(=O)Nc2ccccc2Sc2ccc(Cl)cc2)c([N+](=O)[O-])n1`, the figure is -0.96%; as for `COc1ccc(C2CC(=O)NC(=O)C2)cc1`, 0.31%; as for `CN(Cc1ccccc1)C(=O)C1CCCN(c2ncnc3c2nc2n3CCCCC2)C1` (stereo not drawn), 0.44%.

As to `COc1ccc(CCNC(=O)CCC(=O)NC2CCCCC2)cc1OC`, the inhibition was 0.12%.

For `CCN(C(=O)Nc1cccc2ccccc12)c1ccccc1`, the inhibition was 75.4% (active).

Take `CC(C)(C)OC(=O)C[C@@H]1C/C=C\C[C@H](CC(=O)N[C@@H](CO)Cc2ccccc2)C(=O)N[C@H](Cc2ccccc2)COC1=O`: the inhibition is 3.41%.

For `CN(C)c1ccc(-c2nnc(-c3cccnc3)o2)cc1`, the inhibition was 14.1%.

As for `Cc1cc(C(=O)NC2CCN(Cc3ccccc3)CC2)n[nH]1`, the inhibition was 0.08%.

`CN1C(=O)/C(=C\c2cc(Br)cs2)c2ccccc21`: the inhibition is 0.16%.

Take `COc1ccc(C(C)=O)cc1CSc1nc2nc(C)cc(C)n2n1`: the inhibition is -0.02%. As for `COC(=O)[C@@H]1C[C@@]2(O)[C@@H](O)[C@@H](O)[C@@H](O)C[C@H]2N1Cc1ccc(C)s1`, the figure is -1.21%; as for `CCC(C)NCC(=O)Nc1ccc([N+](=O)[O-])cc1C(=O)Nc1ccccc1F` (stereo not drawn), -4.2%; as for `COCCNC(=O)c1onc(CSc2cccc(C)c2)c1C(=O)O`, 1.01%. On to `Cn1nc(N)c2ncc(C(Cl)(Cl)Cl)nc21`, for which the inhibition is -3.83%.

Regarding `COc1ccccc1-n1c(C)nc2cc(C(=O)NCc3ccc4c(c3)OCO4)ccc21`, the inhibition is 0.13%. `CCOC(=O)[C@@H]1[C@H]2COc3cc(OC)ccc3[C@H]2N2C(=O)N(c3ccc(F)cc3)C(=O)[C@]12C`: the inhibition is 0.06%.

Take `NS(=O)(=O)c1cc(C(=O)OCC(=O)NNC(=O)c2ccccc2)ccc1Cl`: the inhibition is -1.72%. As for `CC(=O)NCC(=O)N1CCCC(C(=O)c2ccc3c4c(cccc24)CC3)C1` (stereo not drawn), the figure is 33.7% (active); as for `O=C(COc1ccc2ccc(=O)oc2c1)NCC(O)c1ccccc1` (stereo not drawn), 15.9%. Take `CCC(=O)c1ccc(OCC(=O)OCC(=O)N2CCc3ccccc3C2)cc1`: the inhibition is 6.24%.

For the compound `Nc1scc(-c2ccncc2)c1Cl`, the inhibition was -1.39%.

On to `CCCS(=O)(=O)Nc1ccc(-c2cn3c(n2)SCC3)cc1`, for which the inhibition is 0.71%. For `CS(=O)(=O)Nc1ccc(C2=NN(S(C)(=O)=O)C(c3cccs3)C2)cc1` (stereo not drawn), the inhibition was 73.8% (active). As for `COC(=O)c1cccnc1NC(=S)NC(C)C`, the figure is -6.99%. As for `Cc1ccc(C(=O)NC(=S)Nc2ccc3[nH]c(=O)[nH]c3c2)cc1C`, the figure is 2.47%. As for `O=C(CCCCCn1c(=S)[nH]c2ccsc2c1=O)NC1CCCCC1`, the figure is 3.56%. For the compound `CC(C)(C)NC(=O)NC(=O)COC(=O)C1(C)CC1(Cl)Cl` (stereo not drawn), the inhibition is 0.89%. `CCN(CC)CCCNC(=S)N(CCO)Cc1cc2cc3c(cc2[nH]c1=O)OCO3`: the inhibition is 13.2%.
